Measurements: PubChem BioAssay (NCATS)
Records with an inconclusive call do not appear. Active and inactive are the calls of the source. Calls come from the whole dose curve; as a rule, active = well fitted curve in the direction sought with a large enough effect; inconclusive = small, poorly fitted or top-dose-only effect, or another doubt; inactive = no such curve, though single readings can be large; an effect the other way counts as inactive or inconclusive.

Tests used:
[1] = Cellular Toxicity (caspase-3) Mesangial (AID 660); conditions: mesangial cells, normalized: DMSO 0%, 100 µM tamoxifen 100%; at 91.7 µM (top of the series);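 note: combined caspase 3 and 7 activity read by Caspase-Glo luminescence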
Procedure, shortened: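 Concentration-response qHTS: compound-induced rise in caspase 3/7 luminescence in human mesangial cells after 16 h, normalized to DMSO and 100 uM tamoxifen controls.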

[2] = Cellular Toxicity (caspase-3) SK-N-SH (AID 661);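 note: 0% = DMSO basal and 100% = 10 µM staurosporine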
Procedure, shortened: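 Caspase 3/7 activation is measured as a luminescence increase from aminoluciferin released by substrate cleavage in SK-N-SH cells after 16 hr compound treatment; values are AC50 from concentration-response curves.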

[3] = Cellular Toxicity (caspase-3) H-4-II-E (AID 663); conditions: H-4-II-E rat hepatoma, scaled: DMSO 0%, 100 µM tamoxifen 100%; at 92.2 µM (top of the series);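 note: cells exposed to compound for 16 hr before readout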
Procedure, shortened: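 Rat hepatoma H-4-II-E cells (1500/well) plated 5 hr, then exposed to compound titrations for 16 hr at 37 °C. Caspase-Glo 3/7 luminescence read after 20 min at RT; data normalized to DMSO and 100 uM tamoxifen, AC50 from Hill fits.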

[4] = Cellular Toxicity (caspase-3) Hek293 (AID 664); conditions: HEK293 caspase-3 activation, DMSO = 0%, 100 µM tamoxifen = 100%; at 92.2 µM (top of the series);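 note: cells exposed to compound for 16 h at 37 °C before readout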
Procedure, shortened: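 Activation of caspase-3/7 is measured as increased luminescence from cleaved peptide-aminoluciferin substrate in HEK293 cells treated 16 hours at 37 °C. AC50 values come from Hill-equation fits of concentration-response data.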

[5] = Cellular Toxicity (caspase-3) N2a (AID 665);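 note: compound exposure lasted 16 h at 37 °C before readout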
Procedure, shortened: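 Plated mouse neuroblastoma N2a cells received titrated compounds for 16 h in complete medium. Caspase activity was then detected with a peptide-aminoluciferin luminescent reagent.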

[6] = Cellular Toxicity (caspase-3) NIH 3T3 (AID 666);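 note: caspase signal read after 16 h compound exposure; 0% = DMSO basal and 100% = 100 µM tamoxifen stimulation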
Procedure, shortened: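 Concentration-response qHTS in NIH 3T3 mouse fibroblasts scores caspase-3/7 activation as rising luminescence after 16 hr compound exposure. Signals are scaled between DMSO-only and 100 uM tamoxifen.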

[7] = Cellular Toxicity (caspase-3) Renal Proximal Tubule (AID 667); conditions: Potency: caspase-3 activation;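 note: cells exposed to compound for 16 hours at 37 °C before detection; 0% = DMSO basal and 100% = 10 µM staurosporine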
Procedure, shortened: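 Primary rat proximal tubule cells, 1000/well, 5 h plating at 37 °C, then compound 16 h at 37 °C. Caspase-Glo 3/7 reagent, 1 h RT, luminescence. Normalized to DMSO (basal) and 10 uM staurosporine (100%); Hill-fit AC50.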

[8] = target: Cytochrome P450 3A4 (Homo sapiens) (UniProt P08684); assay: qHTS Assay for Inhibitors and Substrates of Cytochrome P450 3A4 (AID 884); note: % is set by controls: 0 for no effect and ±100 for the full control effect; nearly all actives have a fitted effect of over 50% in size
Chain of Cytochrome P450 3A4 (Homo sapiens) (P08684 whole entry, looked up): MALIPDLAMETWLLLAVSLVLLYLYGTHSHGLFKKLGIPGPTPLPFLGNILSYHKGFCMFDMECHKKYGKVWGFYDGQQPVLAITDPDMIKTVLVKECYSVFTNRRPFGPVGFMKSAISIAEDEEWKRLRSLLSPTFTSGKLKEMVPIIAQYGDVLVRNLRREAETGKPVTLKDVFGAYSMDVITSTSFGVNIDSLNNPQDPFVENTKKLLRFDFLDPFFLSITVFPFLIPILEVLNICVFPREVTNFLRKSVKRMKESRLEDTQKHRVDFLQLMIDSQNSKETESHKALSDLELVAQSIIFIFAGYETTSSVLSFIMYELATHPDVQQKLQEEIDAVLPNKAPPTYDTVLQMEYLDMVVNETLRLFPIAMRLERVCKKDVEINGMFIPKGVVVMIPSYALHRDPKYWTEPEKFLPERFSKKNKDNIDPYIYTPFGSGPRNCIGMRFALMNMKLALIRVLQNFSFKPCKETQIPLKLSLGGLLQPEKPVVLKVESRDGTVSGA
Procedure, shortened: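 20 nM human CYP3A4 with 25 uM Luciferin-PPXE (at KM) in 200 mM KPO4, preincubated 10 min with compound; NADPH regeneration started a 60 min RT reaction. Luciferin detected by luminescence, normalized to 57 uM ketoconazole as full inhibition.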

[9] = Cell Viability - LYMP2-001 (AID 921);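 note: 0% = DMSO only and full inhibition = tetraoctylammonium bromide control wells; nearly all actives have a fitted effect of over 70% in size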
Procedure, shortened: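 Human lymphoblastoid cells (Coriell), 2500 per well, were preincubated 5 hr at 37 C, then exposed to compounds in complete medium for 24 hr at 37 C. Cellular ATP was read by CellTiter-Glo luminescence; AC50 from Hill fits of concentration-response data.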

[10] = MultiTox-Fluor Cytotoxicity Assay - LYMP1-001 - Dead Cells (AID 946);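 note: 0% = DMSO and 100% = tetraoctylammonium bromide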
Procedure, shortened: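 LYMP1-001 lymphoblastoid cells (2500/well) treated 16 h at 37 C. Dead-cell protease cleavage of bis-AAF-R110 read at Ex/Em 485/520. Normalized to DMSO and 15 uM tetraoctylammonium bromide; AC50 from Hill fits.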

[11] = MultiTox-Fluor Cytotoxicity Assay - LYMP1-001 - Live Cells (AID 947);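 note: 0% = DMSO only and full inhibition = tetraoctylammonium bromide control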
[12] = Cell Viability - LYMP1-002 - Assay at 16 hr (AID 948);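 note: 0% = DMSO alone and full effect = 92 µM tetraoctylammonium bromide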
Procedure, shortened: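 Human lymphoblastoid cells (LYMP1-002), 2500/well, were preincubated 5 hr at 37 C, then exposed to compounds for 16 hr at 37 C in complete medium. Cellular ATP was read by CellTiter-Glo luminescence after 30 min at room temperature; AC50 from Hill fits.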

[13] = MultiTox-Fluor Cytotoxicity Assay - LYMP1-002 - Live Cells (AID 955); note: % is set by controls: 0 for no effect and ±100 for the full control effect
Procedure, shortened: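 Cytotoxicity in the human lymphoblastoid line LYMP1-002 is measured as loss of live-cell protease activity after 16 h treatment in complete culture medium. AC50 is derived from Hill-equation fits of qHTS concentration-response data.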

[14] = MultiTox-Fluor Cytotoxicity Assay - LYMP1-002 - Dead Cells (AID 960);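 note: 0% = DMSO and 100% = tetraoctylammonium bromide; nearly all actives have a fitted effect of over 60% in size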
Procedure, shortened: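 Acute cytotoxicity in a human lymphoblastoid line is scored as rising dead-cell protease signal after 16 hr exposure at 37 C, measured fluorometrically (485/520).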

[15] = MultiTox-Fluor Cytotoxicity Assay - LYMP1-003 - Dead Cells (AID 961);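 note: 0% = DMSO and 100% = tetraoctylammonium bromide; nearly all actives have a fitted effect of over 70% in size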
Procedure, shortened: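 LYMP1-003 human lymphoblastoid cells (2500/well) exposed to compound 16 h at 37 C in complete medium; dead-cell protease read with bis-AAF-R110 fluorescence (Ex/Em 485/520) after 60 min at room temperature. Normalized to DMSO and 15 uM tetraoctylammonium bromide; AC50 from Hill fit.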

[16] = MultiTox-Fluor Cytotoxicity Assay - LYMP1-003 - Live Cells (AID 962);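 note: 0% = DMSO only and full loss = 92 µM tetraoctylammonium bromide; cytotoxic hits lower the live-cell protease signal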
Procedure, shortened: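 Cells plated at 2500 per well and incubated 5 hr; compounds added and incubated 16 hr at 37 C; MultiTox-Fluor reagent added for 60 min at room temperature; fluorescence of liberated AFC measured at 405/510 nm.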

[17] = Cell Viability - LYMP1-003 - Assay at 40 hr (AID 964); note: % is set by controls: 0 for no effect and ±100 for the full control effect; nearly all actives have a fitted effect of over 60% in size
Procedure, shortened: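 This qHTS cytotoxicity screen treats human lymphoblastoid cells (LYMP1-003) with compounds for 40 hr and quantifies cellular ATP via luciferase luminescence.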

[18] = Cell Viability - LYMP2-003 (AID 965);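 note: cells exposed to compounds for 24 h before reading; 0% = DMSO only and full effect = 92 µM tetraoctylammonium bromide; nearly all actives have a fitted effect of over 50% in size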
Procedure, shortened: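 Human lymphoblastoid cells (2500/well) were pre-incubated 5 hr at 37 C, then exposed to compounds over a concentration range for 24 hr at 37 C. Intracellular ATP was read by CellTiter-Glo luminescence; AC50 came from Hill-equation fits.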

[19] = Cell Viability - LYMP1-003 - Assay at 24 hr (AID 963);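 note: plate controls were DMSO only for no effect and tetraoctylammonium bromide positive control for full effect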
Procedure, shortened: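 Acute toxicity in LYMP1-003 lymphoblastoid cells: 24 hr compound treatment at 37 C, ATP measured with CellTiter-Glo after 30 min at room temperature. AC50 derived by fitting the Hill equation to qHTS titrations.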

O=C1C=CCCC1
inactive: caspase-3 activation [1] -1.96% | outcome [2] | caspase-3 activation [3] 0.0441% | caspase-3 activation [4] 3.14% | outcome [5] | outcome [6] | Potency [7] | Potency [8] | Potency [9] | outcome [10] | outcome [11] | outcome [12] | outcome [13] | outcome [14] | Potency [15] | Potency [16] | Potency [17] | Potency [18]

NC(=S)NNC(N)=S
inactive: caspase-3 activation [1] -0.792% | outcome [2] | caspase-3 activation [3] 0.228% | caspase-3 activation [4] 1.03% | outcome [5] | outcome [6] | Potency [7] | Potency [8] | Potency [9] | outcome [10] | outcome [11] | outcome [12] | outcome [13] | outcome [14] | Potency [15] | Potency [16] | Potency [19] | Potency [17] | Potency [18]

Nc1cccc(C(F)(F)F)c1
inactive: caspase-3 activation [1] 2.31% | outcome [2] | caspase-3 activation [3] -0.107% | caspase-3 activation [4] 2.75% | outcome [5] | outcome [6] | Potency [7] | Potency [8] | Potency [9] | outcome [10] | outcome [11] | outcome [12] | outcome [13] | outcome [14] | Potency [15] | Potency [16] | Potency [19] | Potency [17] | Potency [18]

C(=C/c1ccccc1)/c1ccccc1
inactive: caspase-3 activation [1] 0.853% | outcome [2] | caspase-3 activation [3] 0.852% | caspase-3 activation [4] 5.17% | outcome [5] | outcome [6] | Potency [7] | Potency [8] | Potency [9] | outcome [10] | outcome [11] | outcome [12] | outcome [13] | outcome [14] | Potency [15] | Potency [16] | Potency [19] | Potency [17] | Potency [18]

CC(=C/C=C/C(C)=C/C=C/C=C(C)/C=C/C=C(C)/C=C/C(=O)O)/C=C/C(=O)O
inactive: caspase-3 activation [1] -0.768% | outcome [2] | caspase-3 activation [3] 0.467% | caspase-3 activation [4] -1.17% | outcome [5] | outcome [6] | Potency [7] | Potency [8] | Potency [9] | outcome [10] | outcome [11] | outcome [12] | outcome [13] | outcome [14] | Potency [15] | Potency [16] | Potency [19] | Potency [17] | Potency [18]

O=C(O)CNC(=O)c1ccc([N+](=O)[O-])cc1
inactive: caspase-3 activation [1] -0.679% | outcome [2] | caspase-3 activation [3] 0.8% | caspase-3 activation [4] -2.43% | outcome [5] | outcome [6] | Potency [7] | Potency [8] | Potency [9] | outcome [10] | outcome [11] | outcome [12] | outcome [13] | outcome [14] | Potency [16] | Potency [19] | Potency [17] | Potency [18]

CCCCN(CCO)CCCC
inactive: caspase-3 activation [1] 0.749% | outcome [2] | caspase-3 activation [3] -0.761% | caspase-3 activation [4] -0.886% | outcome [5] | outcome [6] | Potency [7] | Potency [8] | Potency [9] | outcome [10] | outcome [11] | outcome [12] | outcome [13] | outcome [14] | Potency [15] | Potency [16] | Potency [17] | Potency [18]

CC(=O)C1(C)CC2=C(CCCC2(C)C)CC1C (stereo not given)
inactive: caspase-3 activation [1] 1.57% | outcome [2] | caspase-3 activation [3] 1.88% | caspase-3 activation [4] 2.01% | outcome [5] | outcome [6] | Potency [7] | Potency [8] | Potency [9] | outcome [10] | outcome [11] | outcome [12] | outcome [13] | outcome [14] | Potency [15] | Potency [16] | Potency [19] | Potency [17] | Potency [18]

CCOCC(=O)O
inactive: caspase-3 activation [1] 1.49% | outcome [2] | caspase-3 activation [3] 0.681% | caspase-3 activation [4] 1% | outcome [5] | outcome [6] | Potency [7] | Potency [8] | Potency [9] | outcome [10] | outcome [11] | outcome [12] | outcome [13] | outcome [14] | Potency [16] | Potency [19] | Potency [17] | Potency [18]

Cc1ccc(C)o1
inactive: caspase-3 activation [1] -0.182% | outcome [2] | caspase-3 activation [3] -0.53% | caspase-3 activation [4] 0.32% | outcome [5] | outcome [6] | Potency [7] | Potency [8] | Potency [9] | outcome [10] | outcome [11] | outcome [12] | outcome [13] | Potency [16] | Potency [19] | Potency [17] | Potency [18]

Cc1ccc2ccccc2c1[N+](=O)[O-]
inactive: caspase-3 activation [1] 0.0968% | outcome [2] | caspase-3 activation [3] -1.44% | caspase-3 activation [4] -2.81% | outcome [5] | outcome [6] | Potency [7] | Potency [8] | Potency [9] | outcome [10] | outcome [11] | outcome [12] | outcome [13] | Potency [15] | Potency [16] | Potency [18]

c1ccc2n[nH]nc2c1
inactive: caspase-3 activation [1] 0.6% | outcome [2] | caspase-3 activation [3] -0.743% | caspase-3 activation [4] 1.96% | outcome [5] | outcome [6] | Potency [7] | Potency [8] | Potency [9] | outcome [10] | outcome [11] | outcome [12] | outcome [13] | Potency [15] | Potency [16] | Potency [19] | Potency [18]

O=C(O)CN(CC(=O)O)CC(=O)O
inactive: caspase-3 activation [1] 1.04% | outcome [2] | caspase-3 activation [3] 2.27% | caspase-3 activation [4] 0.365% | outcome [5] | outcome [6] | Potency [7] | Potency [8] | Potency [9] | outcome [10] | outcome [11] | outcome [12] | outcome [13] | Potency [15] | Potency [16] | Potency [19] | Potency [17]

Cc1ccc(Br)cc1
inactive: caspase-3 activation [1] -0.699% | outcome [2] | caspase-3 activation [3] 0.265% | caspase-3 activation [4] 0.98% | outcome [5] | outcome [6] | Potency [7] | Potency [8] | Potency [9] | outcome [10] | outcome [11] | outcome [12] | outcome [13] | Potency [15] | Potency [16] | Potency [18]
